The text below walks through data of the supplement of paper PMC9925115.

The subject of the assay is FLX1 + dox-induced PRKAR1A G325D. In words: difference in log2 fold change of viability vs plate median (dox-induced PRKAR1A G325D minus uninduced); higher = compound less effective when PKA is inhibited. The note with it: concentration: not stated (2 or 5 uM); 5 days. The method, then: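 For each plate a log2 fold change vs the plate median was derived, and the values without dox were subtracted from those with dox, averaged over three biological replicates.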

For the compound `CN1CCN(c2cccc(Nc3nc4c(-c5ccc(S(C)(=O)=O)cc5)cccn4n3)c2)CC1`, the “difference in log2 fold change of viability” value (“difference in log2 fold change” below) was -0.93.

For `C=CC(=O)Nc1cc(Nc2nccc(-c3cn(C)c4ccccc34)n2)c(OC)cc1N(C)CCN(C)C` [Osimertinib (AZD9291)], the “difference in log2 fold change” value was -0.173.

As to `CCN(CC)CCNC(=O)c1c(C)[nH]c(/C=C2\C(=O)Nc3ccc(F)cc32)c1C` [Sunitinib Malate], the “difference in log2 fold change” value is -0.043.

`COc1cc2ncnc(Nc3ccc(F)c(Cl)c3)c2cc1OCCCN1CCOCC1` [Gefitinib (ZD1839)]: the “difference in log2 fold change” value is -0.198.

For `Cc1cc(C(C)Nc2ccccc2)c2nc(N3CCOCC3)cc(=O)n2c1` (centres undefined), the “difference in log2 fold change” value was 0.222.

For `CNC(=O)c1ccccc1Nc1nc(Nc2ccc(N3CCOCC3)cc2OC)ncc1Cl`, the “difference in log2 fold change” value is -1.51.

As to `COc1cc2ncnc(Nc3ccc(O)c(Br)c3)c2cc1OC`, the “difference in log2 fold change” value was -0.279.

As to `C#Cc1cccc(Nc2ncnc3cc(OC)c(OCCCCCCC(=O)NO)cc23)c1`, the “difference in log2 fold change” value is -0.131.

For `Fc1cc(-c2cccc3ncc(-c4cnn(C5CCNCC5)c4)nc23)cc(F)c1CN1CCOCC1`, the “difference in log2 fold change” value came out at 0.246.

Consider `O=C(/C=C/c1ccc2ccccc2n1)c1ccncc1`, for which the “difference in log2 fold change” value is -0.467.

For `Cc1cn(-c2cc(NC(=O)c3ccc(C)c(Nc4nccc(-c5cccnc5)n4)c3)cc(C(F)(F)F)c2)cn1` [Nilotinib (AMN-107)], the “difference in log2 fold change” value came to 0.157.

As to `COc1ncc(-c2ccc3nccc(-c4ccnnc4)c3c2)cc1NS(=O)(=O)c1ccc(F)cc1F`, the “difference in log2 fold change” value is 0.179.

`COc1cccc2cc(-c3nc([C@H]4CC[C@H](C(=O)O)CC4)n4ncnc(N)c34)[nH]c12`: the “difference in log2 fold change” value came out at 0.812.

With `CCCS(=O)(=O)Nc1ccc(F)c(C(=O)c2c[nH]c3ncc(-c4ccc(Cl)cc4)cc23)c1F` [Vemurafenib (PLX4032, RG7204)], the “difference in log2 fold change” value amounted to 0.336.
